# Measurements as given in PubChem BioAssay (EPA / NIEHS).
# Values joined by “and” are separate entries in the source; they are usually repeats but may differ in a detail not shown here. Equal values may be shown once. More than one record can exist for a structure, and the calls need not agree. Active and inactive are the calls of the source. Rule for the calls: active = hit-call score of the fitted dose curve at least 0.9, where 1 is the maximum; inactive = score below 0.9.
# Test: APR_HepG2_MitoMass_72hr: Apredica 72-hour HepG2 Assay for Mitochondrial Mass (AID 2282924);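 note: MitoTracker Red CMXRos stain intensity per cell imaged as mitochondrial mass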
# Conditions: high-content imaging, actives raise or lower the signal
# Procedure, shortened: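 Read-out: MitoTracker Red fluorescence intensity from automated imaging (20x, six fields per well) in human HepG2 liver cells. Dosing ran 72 hr, 0.39–200 uM, 0.5% DMSO; bidirectional curve fitting versus DMSO baseline.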
Compound,AC50,outcome
CCCCc1oc2ccccc2c1C(=O)c1cc(I)c(OCCN(CC)CC)c(I)c1,52.6 µM (active),–
CN(C)CCOC(c1ccccc1)c1ccccc1,–,inactive
O=C1NS(=O)(=O)c2ccccc21,–,inactive
CCCCC=O,–,inactive
CC(=O)Nc1ccc(O)cc1,–,inactive
Cc1[nH]nc2c1N=C(c1ccccc1Cl)c1cc([N+](=O)[O-])ccc1N2,0.248 µM (active),–
O=C(CCCN1CCC(O)(c2ccc(Cl)cc2)CC1)c1ccc(F)cc1,30.8 µM (active),–
N=C(N)c1ccc(OCCCCCOc2ccc(C(=N)N)cc2)cc1,11.3 µM (active),–
CCCCCCCCCCCCCCC,–,inactive
CN(Cc1cnc2nc(N)nc(N)c2n1)c1ccc(C(=O)N[C@@H](CCC(=O)O)C(=O)O)cc1,–,inactive
CS(=O)(=O)c1ccc([C@@H](CC2CCCC2)C(=O)Nc2cnccn2)cc1Cl,–,inactive
O=C(c1ccccc1)c1ccccc1,–,inactive
CCCCCCCCCCCCOS(=O)(=O)O,–,inactive

# Test: APR_HepG2_NuclearSize_72hr: Apredica 72-hour HepG2 Assay for Nuclear Size (AID 2282925)
# Conditions: high-content imaging, actives raise or lower the signal
# Procedure, shortened: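 Read-out: nuclear diameter from Hoechst 33342 images (ArrayScan, 20x, six fields/well), via cell-cycle image analysis. HepG2 were dosed 0.39–200 uM for 72 hr in 0.5% DMSO. Bidirectional fit relative to DMSO.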
Compound,outcome,AC50
O=C1NS(=O)(=O)c2ccccc21,inactive,–
CCCCC=O,inactive,–
Cc1[nH]nc2c1N=C(c1ccccc1Cl)c1cc([N+](=O)[O-])ccc1N2,–,0.325 µM (active)
OCC(CO)(CBr)CBr,inactive,–
N=C(N)c1ccc(OCCCCCOc2ccc(C(=N)N)cc2)cc1,–,45.5 µM (active)
CCCCCCCCCCCCCCC,inactive,–
CN(Cc1cnc2nc(N)nc(N)c2n1)c1ccc(C(=O)N[C@@H](CCC(=O)O)C(=O)O)cc1,inactive,–
CCCCC(CC)C(=O)O (stereo not drawn),inactive,–
CCCCCCCCCCCCOS(=O)(=O)O,inactive,–

# Test: ATG_CRE_CIS: Attagene CIS-FACTORIAL HepG2 Assay for human cAMP Responsive Element (CRE) binding protein 3 (AID 2282926)
# Conditions: HepG2 CRE cis-reporter, Attagene multiplexed mRNA; actives raise or lower the signal
# Procedure, shortened: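 Induced reporter mRNA from a CRE cis element, measured in HepG2 among many multiplexed units at 24 h. Detection used RT-PCR plus capillary electrophoresis of fluorescent fragments; DMSO served as negative control.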
Compound,AC50,outcome
CCCCc1oc2ccccc2c1C(=O)c1cc(I)c(OCCN(CC)CC)c(I)c1,20.9 µM (active),–
CN(C)CCOC(c1ccccc1)c1ccccc1,–,inactive
O=C1NS(=O)(=O)c2ccccc21,–,inactive
CCCCC=O,–,inactive
O=C1Cc2ccccc2N1c1c(Cl)cccc1Cl,–,inactive
C=CC(=O)OCCN(CC)CC,26.9 µM (active),–
CCCCCCCCCCCC[N+](C)(C)Cc1ccccc1,19.5 µM (active),inactive
CC(=O)Nc1ccc(O)cc1,–,inactive
Cc1[nH]nc2c1N=C(c1ccccc1Cl)c1cc([N+](=O)[O-])ccc1N2,–,inactive
OCC(CO)(CBr)CBr,–,inactive
O=C(CCCN1CCC(O)(c2ccc(Cl)cc2)CC1)c1ccc(F)cc1,52.9 µM (active),–
N=C(N)c1ccc(OCCCCCOc2ccc(C(=N)N)cc2)cc1,–,inactive
NC(C(F)(F)F)C(F)(F)F,–,inactive
CC(C)(C)c1ccc(O)c(O)c1,47.8 µM (active) and 181 µM (active),inactive
Cc1cccc2c1ccc1ccccc12,–,inactive
NC(=NCCCCCCN=C(N)/N=C(\N)Nc1ccc(Cl)cc1)/N=C(\N)Nc1ccc(Cl)cc1,24 µM (active),inactive
CCCCCCCCCCCCCCC,–,inactive
O=S(=O)(O)C(F)(F)C(F)(F)C(F)(F)C(F)(F)C(F)(F)C(F)(F)C(F)(F)C(F)(F)C(F)(F)C(F)(F)F,–,inactive

Compound,AC50,outcome
COC(=O)C(F)(F)C(F)(F)C(F)(F)C(F)(F)C(F)(F)F,–,inactive
CCCCCC(C)OC(=O)COc1ccc(Cl)c2cccnc12 (stereo not drawn),–,inactive
CN(Cc1cnc2nc(N)nc(N)c2n1)c1ccc(C(=O)N[C@@H](CCC(=O)O)C(=O)O)cc1,–,inactive
C=CC(F)(F)C(F)(F)C(F)(F)C(F)(F)F,–,inactive
CCCCC(CC)C(=O)O (stereo not drawn),–,inactive
CCOC=O,–,inactive
CCCCCCCCCCCCCC[n+]1ccccc1,–,inactive
CC(C)(C)C1CCCCC1O (stereo not drawn),–,inactive
O=C(NO)c1ccccc1,8.57 µM (active),inactive
O=C(c1ccccc1)c1ccccc1,–,inactive
C[N+](C)(CCCNS(=O)(=O)CCC(F)(F)C(F)(F)C(F)(F)C(F)(F)C(F)(F)C(F)(F)F)CC(=O)[O-],–,inactive
CN(C)c1ccc(C(=C2C=CC(=[N+](C)C)C=C2)c2ccccc2)cc1,2.56 µM (active),inactive
NNc1nc(-c2ccc([N+](=O)[O-])cc2)cs1,–,inactive
C=C(c1ccc(C(=O)O)cc1)c1cc2c(cc1C)C(C)(C)CCC2(C)C,31.9 µM (active),inactive
C=CC(=C)CC/C=C(\C)CCC=C(C)C,–,inactive
CC[N+](CC)(CC)Cc1ccccc1,–,inactive
O=C1OC(=O)C(F)(F)C1(F)F,–,inactive
